Assay results reported in the supplement of paper PMC11732987, “Enantioselective OTUD7B fragment discovery through chemoproteomics screening and high-throughput optimisation” (Communications Chemistry, 2025).

Assays:
Experiment in all cases: log2 ratio of Biotin-Ahx-Ub-VS probe labelling (fragment/DMSO); higher = less target engagement (more negative = stronger competition), active = hit call of the paper (q ≤ 0.05, log2 ratio ≤ -1)
Conditions in all cases: compound concentration: 200 uM; treatment time: 3 h
[1] = target: T1, USP19 (UniProt O94966)
T1 sequence (whole entry): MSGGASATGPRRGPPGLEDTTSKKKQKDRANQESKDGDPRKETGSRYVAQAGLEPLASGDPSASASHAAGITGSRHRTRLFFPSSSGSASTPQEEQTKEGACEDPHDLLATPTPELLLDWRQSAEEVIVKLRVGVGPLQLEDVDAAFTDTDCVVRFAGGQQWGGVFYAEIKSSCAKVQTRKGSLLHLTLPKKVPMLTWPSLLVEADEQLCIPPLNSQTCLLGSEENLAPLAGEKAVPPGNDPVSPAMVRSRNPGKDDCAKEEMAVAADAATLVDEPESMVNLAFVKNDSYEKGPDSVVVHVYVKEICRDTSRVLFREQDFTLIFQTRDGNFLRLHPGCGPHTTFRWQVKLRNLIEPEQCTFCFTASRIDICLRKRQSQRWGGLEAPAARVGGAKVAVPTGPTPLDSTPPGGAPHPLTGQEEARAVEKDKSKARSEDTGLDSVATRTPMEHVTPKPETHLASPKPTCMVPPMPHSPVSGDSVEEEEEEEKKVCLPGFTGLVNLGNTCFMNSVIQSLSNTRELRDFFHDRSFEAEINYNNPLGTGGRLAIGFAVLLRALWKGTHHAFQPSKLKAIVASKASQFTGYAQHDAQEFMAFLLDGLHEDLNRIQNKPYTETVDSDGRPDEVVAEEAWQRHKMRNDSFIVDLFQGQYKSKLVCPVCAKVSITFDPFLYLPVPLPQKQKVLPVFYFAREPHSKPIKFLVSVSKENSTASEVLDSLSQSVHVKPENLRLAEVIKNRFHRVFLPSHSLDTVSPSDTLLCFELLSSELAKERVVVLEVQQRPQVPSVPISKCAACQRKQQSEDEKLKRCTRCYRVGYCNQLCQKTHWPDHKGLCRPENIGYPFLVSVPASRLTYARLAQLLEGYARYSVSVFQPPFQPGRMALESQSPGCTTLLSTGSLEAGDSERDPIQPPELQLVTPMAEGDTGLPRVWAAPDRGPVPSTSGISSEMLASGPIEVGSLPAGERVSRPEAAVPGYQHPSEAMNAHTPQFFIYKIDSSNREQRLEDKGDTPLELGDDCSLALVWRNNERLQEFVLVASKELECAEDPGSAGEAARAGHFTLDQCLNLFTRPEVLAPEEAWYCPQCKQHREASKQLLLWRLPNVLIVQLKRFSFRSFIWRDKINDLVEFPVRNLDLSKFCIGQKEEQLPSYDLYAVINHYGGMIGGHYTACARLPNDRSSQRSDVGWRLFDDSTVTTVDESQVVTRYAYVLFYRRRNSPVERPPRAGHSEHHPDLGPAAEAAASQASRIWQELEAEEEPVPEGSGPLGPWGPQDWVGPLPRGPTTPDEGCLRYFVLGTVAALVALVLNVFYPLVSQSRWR
In short: (§1)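 Labelling with Biotin-Ahx-Ub-VS (0.5 µM final, 1 h) followed a 3 h triplicate treatment of HEK293T lysate (495 µg per sample, Tris/CHAPS/IGEPAL buffer with protease inhibitors) with fragment at 200 µM or vehicle. Labelled DUBs were NeutrAvidin-enriched, digested with LysC and trypsin, and run by diaPASEF LC-MS/MS. The values, average log2 fragment/vehicle ratios by unpaired t-test, come from global-median-normalised Spectronaut label-free quantities. Proteins with ≥2 unique peptides were used.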

[2] = target: T2, USP22 (UniProt Q9UPT9)
T2 sequence (whole entry): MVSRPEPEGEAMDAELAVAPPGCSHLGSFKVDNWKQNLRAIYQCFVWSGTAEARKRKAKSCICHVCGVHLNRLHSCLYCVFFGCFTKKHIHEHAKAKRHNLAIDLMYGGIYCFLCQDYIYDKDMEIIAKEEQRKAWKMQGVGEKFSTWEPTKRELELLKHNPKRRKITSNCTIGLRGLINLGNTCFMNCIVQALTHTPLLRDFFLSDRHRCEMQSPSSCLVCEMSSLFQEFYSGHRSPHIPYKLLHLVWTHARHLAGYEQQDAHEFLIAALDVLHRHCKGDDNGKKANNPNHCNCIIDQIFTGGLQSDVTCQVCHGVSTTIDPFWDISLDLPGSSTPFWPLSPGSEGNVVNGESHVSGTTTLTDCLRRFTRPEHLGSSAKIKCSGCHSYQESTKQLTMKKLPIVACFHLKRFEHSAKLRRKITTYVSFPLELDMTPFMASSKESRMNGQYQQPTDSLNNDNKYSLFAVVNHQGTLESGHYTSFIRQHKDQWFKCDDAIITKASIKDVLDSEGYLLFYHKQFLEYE
In short: as §1

[3] = target: USP24 (UniProt Q9UPU5)
Sequence of USP24 (Q9UPU5 whole entry): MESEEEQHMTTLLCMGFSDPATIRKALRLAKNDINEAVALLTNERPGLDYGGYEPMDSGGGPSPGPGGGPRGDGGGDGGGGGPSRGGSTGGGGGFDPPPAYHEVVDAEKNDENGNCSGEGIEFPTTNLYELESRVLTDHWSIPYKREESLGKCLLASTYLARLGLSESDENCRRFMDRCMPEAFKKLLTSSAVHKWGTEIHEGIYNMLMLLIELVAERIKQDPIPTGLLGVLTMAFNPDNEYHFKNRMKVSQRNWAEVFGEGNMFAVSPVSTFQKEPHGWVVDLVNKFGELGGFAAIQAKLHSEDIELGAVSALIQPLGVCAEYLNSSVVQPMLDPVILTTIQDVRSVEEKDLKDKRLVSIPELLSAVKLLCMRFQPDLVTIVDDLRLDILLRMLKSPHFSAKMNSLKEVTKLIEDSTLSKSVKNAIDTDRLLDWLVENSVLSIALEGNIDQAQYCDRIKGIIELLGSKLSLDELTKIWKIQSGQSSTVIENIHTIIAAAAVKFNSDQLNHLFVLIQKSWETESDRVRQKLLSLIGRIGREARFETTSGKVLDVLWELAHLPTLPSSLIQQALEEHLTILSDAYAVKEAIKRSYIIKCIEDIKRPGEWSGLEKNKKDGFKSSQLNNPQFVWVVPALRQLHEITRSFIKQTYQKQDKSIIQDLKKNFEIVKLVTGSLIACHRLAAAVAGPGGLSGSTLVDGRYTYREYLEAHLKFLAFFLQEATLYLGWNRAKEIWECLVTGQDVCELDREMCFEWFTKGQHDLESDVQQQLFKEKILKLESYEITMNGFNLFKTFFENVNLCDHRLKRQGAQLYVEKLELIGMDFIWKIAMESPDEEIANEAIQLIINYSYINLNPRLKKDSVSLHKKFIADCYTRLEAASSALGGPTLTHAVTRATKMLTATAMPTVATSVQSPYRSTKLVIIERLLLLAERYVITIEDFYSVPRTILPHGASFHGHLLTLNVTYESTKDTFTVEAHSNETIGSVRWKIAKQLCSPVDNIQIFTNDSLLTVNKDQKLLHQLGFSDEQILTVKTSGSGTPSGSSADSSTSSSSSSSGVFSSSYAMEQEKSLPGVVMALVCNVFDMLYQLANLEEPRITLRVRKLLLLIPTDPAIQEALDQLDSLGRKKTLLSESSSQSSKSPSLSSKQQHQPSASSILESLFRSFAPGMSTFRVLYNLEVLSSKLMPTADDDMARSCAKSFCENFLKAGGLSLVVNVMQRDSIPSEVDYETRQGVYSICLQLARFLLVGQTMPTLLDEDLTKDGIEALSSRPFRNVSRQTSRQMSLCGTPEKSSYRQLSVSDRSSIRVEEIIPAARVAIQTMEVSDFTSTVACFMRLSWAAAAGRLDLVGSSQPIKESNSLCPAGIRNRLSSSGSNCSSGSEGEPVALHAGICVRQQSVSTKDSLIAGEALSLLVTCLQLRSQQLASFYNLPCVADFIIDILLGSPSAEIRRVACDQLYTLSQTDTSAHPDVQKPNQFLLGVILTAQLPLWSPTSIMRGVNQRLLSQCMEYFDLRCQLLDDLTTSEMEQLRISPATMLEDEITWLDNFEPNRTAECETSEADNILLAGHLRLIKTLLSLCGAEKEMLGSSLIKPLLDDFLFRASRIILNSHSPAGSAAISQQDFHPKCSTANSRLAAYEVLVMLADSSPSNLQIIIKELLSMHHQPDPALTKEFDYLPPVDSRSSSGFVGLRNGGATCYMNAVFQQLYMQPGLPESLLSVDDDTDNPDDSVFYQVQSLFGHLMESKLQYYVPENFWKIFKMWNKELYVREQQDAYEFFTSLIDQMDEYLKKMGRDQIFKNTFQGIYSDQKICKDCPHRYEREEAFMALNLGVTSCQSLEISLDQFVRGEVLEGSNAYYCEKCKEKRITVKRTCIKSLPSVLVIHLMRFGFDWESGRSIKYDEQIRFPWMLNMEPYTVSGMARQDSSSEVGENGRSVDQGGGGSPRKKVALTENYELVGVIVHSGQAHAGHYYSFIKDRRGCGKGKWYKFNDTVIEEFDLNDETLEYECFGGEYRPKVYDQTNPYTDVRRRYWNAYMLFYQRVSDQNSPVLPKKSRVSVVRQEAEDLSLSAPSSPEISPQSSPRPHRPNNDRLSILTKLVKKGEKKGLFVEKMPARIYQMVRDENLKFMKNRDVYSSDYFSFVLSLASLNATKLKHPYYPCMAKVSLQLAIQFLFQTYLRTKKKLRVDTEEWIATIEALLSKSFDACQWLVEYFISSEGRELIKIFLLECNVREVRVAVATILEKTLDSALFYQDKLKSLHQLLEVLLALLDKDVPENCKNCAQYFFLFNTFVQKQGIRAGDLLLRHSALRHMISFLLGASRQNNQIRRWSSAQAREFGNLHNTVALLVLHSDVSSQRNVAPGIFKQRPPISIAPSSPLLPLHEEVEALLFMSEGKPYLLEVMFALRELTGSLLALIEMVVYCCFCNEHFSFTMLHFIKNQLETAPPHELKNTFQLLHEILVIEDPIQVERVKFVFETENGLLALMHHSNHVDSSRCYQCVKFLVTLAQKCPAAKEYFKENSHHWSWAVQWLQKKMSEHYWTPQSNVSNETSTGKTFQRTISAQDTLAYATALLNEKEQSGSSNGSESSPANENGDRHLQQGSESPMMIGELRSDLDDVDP
In short: as §1

[4] = target: T3, USP25 (UniProt Q9UHP3)
T3 sequence (whole entry): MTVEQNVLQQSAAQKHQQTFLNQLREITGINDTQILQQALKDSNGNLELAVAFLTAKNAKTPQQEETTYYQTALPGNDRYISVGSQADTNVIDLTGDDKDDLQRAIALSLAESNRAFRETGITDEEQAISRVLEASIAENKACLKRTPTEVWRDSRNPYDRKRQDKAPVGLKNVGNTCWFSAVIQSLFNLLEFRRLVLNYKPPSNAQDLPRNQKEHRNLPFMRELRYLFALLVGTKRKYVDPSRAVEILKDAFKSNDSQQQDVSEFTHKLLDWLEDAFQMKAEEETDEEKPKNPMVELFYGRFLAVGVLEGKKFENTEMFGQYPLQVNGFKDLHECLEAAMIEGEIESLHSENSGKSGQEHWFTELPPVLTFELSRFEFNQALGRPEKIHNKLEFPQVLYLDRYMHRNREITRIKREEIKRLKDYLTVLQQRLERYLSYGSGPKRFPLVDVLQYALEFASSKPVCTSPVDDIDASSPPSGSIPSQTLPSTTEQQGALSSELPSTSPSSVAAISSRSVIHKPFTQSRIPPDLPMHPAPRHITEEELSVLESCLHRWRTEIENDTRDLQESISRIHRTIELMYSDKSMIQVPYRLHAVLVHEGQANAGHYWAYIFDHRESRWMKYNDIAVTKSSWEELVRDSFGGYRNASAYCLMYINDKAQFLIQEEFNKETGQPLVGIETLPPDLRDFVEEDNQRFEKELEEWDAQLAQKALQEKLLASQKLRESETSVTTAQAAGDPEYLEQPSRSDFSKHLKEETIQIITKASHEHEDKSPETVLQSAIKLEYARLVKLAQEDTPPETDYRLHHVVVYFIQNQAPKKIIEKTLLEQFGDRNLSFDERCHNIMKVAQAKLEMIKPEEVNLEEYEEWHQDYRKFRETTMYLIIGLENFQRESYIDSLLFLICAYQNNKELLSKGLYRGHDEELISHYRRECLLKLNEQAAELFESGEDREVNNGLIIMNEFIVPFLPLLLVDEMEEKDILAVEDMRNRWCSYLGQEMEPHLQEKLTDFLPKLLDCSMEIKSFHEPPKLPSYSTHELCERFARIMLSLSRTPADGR
In short: as §1

[5] = target: T4, USP28 (UniProt Q96RU2)
T4 sequence (whole entry): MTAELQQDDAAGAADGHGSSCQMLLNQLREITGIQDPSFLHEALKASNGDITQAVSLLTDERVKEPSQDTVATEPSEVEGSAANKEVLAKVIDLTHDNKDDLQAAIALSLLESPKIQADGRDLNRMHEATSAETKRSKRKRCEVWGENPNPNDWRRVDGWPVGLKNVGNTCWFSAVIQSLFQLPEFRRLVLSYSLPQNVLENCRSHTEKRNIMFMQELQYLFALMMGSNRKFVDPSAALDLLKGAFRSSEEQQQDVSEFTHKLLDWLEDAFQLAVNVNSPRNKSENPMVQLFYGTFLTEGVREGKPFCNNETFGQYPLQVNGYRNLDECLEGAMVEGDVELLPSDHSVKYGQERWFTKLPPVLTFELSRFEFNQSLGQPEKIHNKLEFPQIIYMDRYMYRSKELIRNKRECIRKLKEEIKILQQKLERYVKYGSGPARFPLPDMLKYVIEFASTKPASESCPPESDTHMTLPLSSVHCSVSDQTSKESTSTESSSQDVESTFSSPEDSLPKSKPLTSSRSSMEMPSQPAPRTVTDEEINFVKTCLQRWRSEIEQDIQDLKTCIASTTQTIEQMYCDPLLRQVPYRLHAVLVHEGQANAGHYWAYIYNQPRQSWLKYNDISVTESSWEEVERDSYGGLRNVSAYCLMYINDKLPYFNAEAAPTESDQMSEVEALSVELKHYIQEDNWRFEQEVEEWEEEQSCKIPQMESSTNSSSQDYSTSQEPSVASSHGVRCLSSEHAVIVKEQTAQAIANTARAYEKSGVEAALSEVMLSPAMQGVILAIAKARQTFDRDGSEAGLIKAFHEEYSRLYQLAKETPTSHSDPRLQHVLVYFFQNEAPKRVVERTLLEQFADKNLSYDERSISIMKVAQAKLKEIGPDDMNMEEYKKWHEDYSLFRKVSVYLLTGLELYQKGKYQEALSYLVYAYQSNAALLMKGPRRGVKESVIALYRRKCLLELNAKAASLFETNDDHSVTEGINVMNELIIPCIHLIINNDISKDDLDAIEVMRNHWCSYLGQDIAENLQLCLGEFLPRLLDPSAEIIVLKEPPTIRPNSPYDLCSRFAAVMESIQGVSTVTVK
In short: as §1

Measured: log2 ratio of Biotin-Ahx-Ub-VS probe labelling

CCN(C(=O)CCl)C1CCCCC1
inactive: [1] 0.1 | [2] 0.0286 | [3] -0.333 | [4] 0.0335 | [5] -0.0965
